Compound activity: PubChem BioAssay, National Center for Advancing Translational Sciences (NCATS)
A selection: hits, their analogues and other compounds. The true share with any hit is near 7.3%.
HCV inh: qHTS Assay for Inhibitors of Hepatitis C Virus (HCV); Huh7.5.1 HCVcc-Cre infection, luciferase reporter, 44 h; Potency, µM (titrated, usually from 41.8 µM), for inactives: at the top dose activity change, negative = inhibition, usual class: inhibitors; actives 3.4% (n = 340,000); AID 651820, 2012; further: potency means the concentration at half of the fitted maximal effect
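Cells seeded at 1,000/well and cultured 4 h, then compounds added followed by HCVcc-Cre virus (~0.5 moi). After 44 h further culture, luciferase substrate was added, plates held 15 min at room temperature, and luminescence read for 15 sec.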
HCMV inh: qHTS Assay for inhibitors of the human cytomegalovirus (HCMV) | activity change, negative = inhibition, % at 57.5 µM | actives 4.5% (n = 410,000) | AID 1259415, 2018 | HFF cells, HCMV-luciferase reporter, 72 h; hits give low values; in the data active means activity change below about -60%; inconclusive means no clear call, values can overlap the other calls; inactive means above about -39%
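Screen run at 2 compound doses on HFFs infected with reporter HCMV, MOI 1 PFU/cell. Luciferase activity from cell lysates at 72 h post infection gave inhibition relative to buffer-only and Salinomycin wells.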
AmpC inh no detg: qHTS Inhibitors of AmpC Beta-Lactamase (assay without detergent); P00811; AmpC nitrocefin hydrolysis, absorbance 480 nm, 0.0001% Triton; Potency, µM (doses to about 57.1 µM), without a hit: at the highest dose activity change, negative = inhibition, most hits filed as inhibitors; actives 0.52% (n = 330,000); AID 485341, 2010;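 further: potency means the concentration at half of the fitted maximal effect; plate controls were no compound for no effect and no enzyme for full effect; nearly all actives have a fitted effect of over 20% in size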
Target sequence (P00811 whole entry, looked up): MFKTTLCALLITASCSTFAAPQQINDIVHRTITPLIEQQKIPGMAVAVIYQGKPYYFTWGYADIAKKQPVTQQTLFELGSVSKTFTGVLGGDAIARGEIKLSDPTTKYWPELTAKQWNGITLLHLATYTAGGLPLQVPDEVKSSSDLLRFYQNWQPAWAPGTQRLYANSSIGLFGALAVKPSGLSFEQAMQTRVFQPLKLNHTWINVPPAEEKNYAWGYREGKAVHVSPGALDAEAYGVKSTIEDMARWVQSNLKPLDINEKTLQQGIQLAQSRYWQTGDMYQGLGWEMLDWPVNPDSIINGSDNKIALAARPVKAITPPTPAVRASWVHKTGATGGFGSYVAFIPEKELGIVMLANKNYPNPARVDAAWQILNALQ
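AmpC (5.3 nM in the dispensed reagent) in 20 mM phosphate pH 7.0 with 0.01% (detergent screen) or 0.0001% Triton X-100 was preincubated with compounds for 15 min at room temperature. Nitrocefin was then added from an 800 uM solution, and hydrolysis was followed at 480 nm.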
AmpC inh detg: qHTS Inhibitors of AmpC Beta-Lactamase (assay with detergent); P00811; AmpC hydrolysis of nitrocefin, absorbance 480 nm, 0.01% Triton; Potency, µM (titrated, usually from 114 µM), for the others: top-dose activity change, negative = inhibition, usual class: inhibitors; actives 0.041% (n = 370,000); AID 485294, 2010;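 further: potency means the concentration at half of the fitted maximal effect; 0% = no-compound wells and -100% = no-enzyme wells; nearly all actives have a fitted effect of over 25% in size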
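20 mM phosphate pH 7.0 + 0.01% (detergent screen) or 0.0001% Triton X-100; 5.3 nM AmpC reagent; cpd preinc 15 min RT; nitrocefin (800 uM stock) to start; A480 q20 s × 4 min; Activity was normalised to no-enzyme and no-compound control wells.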
FMDV antiviral: High Throughput Screening for Foot and Mouth Disease Virus Antivirals. AID 1159524, 2015. actives 1.2% (n = 410,000). FMDV antiviral cell-based qHTS. Potency, µM (highest dose often 57.9 µM), for the others: at the top dose activity change, negative = inhibition, most hits filed as inhibitors; calls by dose curve; tested in HEK293T cells; further: read-out not given here; potency means the concentration at half of the fitted maximal effect; nearly all actives have a fitted effect of over 45% in size
* hit, by the source's call; ? = inconclusive; / = no result given; ! = repeats disagree; [ ] = dose if it differs, or a comment. Unless noted, the call rests on the fitted dose curve; in most records, active means well fitted curve in the direction sought with a large enough effect; inconclusive means small, poorly fitted or top-dose-only effect, or another doubt; inactive means no such curve, though single readings can be large; an effect the other way counts as inactive or inconclusive. Unless noted, on the % scale 0 is the no-effect control and ±100 the full control effect.

SMILES | HCV inh | HCMV inh | AmpC inh no detg | AmpC inh detg | FMDV antiviral
Cc1cccc(OCC(=O)N2CCN(Cc3ccc([N+](=O)[O-])cc3)CC2)c1 | ? | -32 | -5% | -1% | ?
O=c1cc(Nc2ccc3c(c2)OCCO3)[nH]c(=O)n1-c1ccc(Br)cc1 | -12% | ? | -39% | -2% | /
COc1ccc(OC)c(CCNC(=O)c2cccc(NC(=O)C3=C(C)OCCS3)c2)c1 | 11µM* | -13 | -20% | -8% | -2%
COc1cc(OC)c2nc(-c3cc4c(c(OC)c3)OCCN(C(=O)C(C)c3n[nH]c(=O)c5ccccc35)C4)cc(C)c2c1 (stereo not given) | / | / | / | / | -9%
Cc1ccc(Cl)cc1-c1cc(C(=O)N2CCc3ccccc3C2)[nH]n1 | / | -98* | / | / | 9%
CC1(C(=O)Nc2cccc(OC(F)(F)F)c2)Cc2c(-c3ccc4c(c3)OCO4)ccnc2O1 (stereo not given) | / | -60* | / | / | -1%
O=[N+]([O-])c1cc(/C=N/N/C(=N/c2ccccn2)c2ccccn2)ccc1O | ? | -83* | -10% | 0% | 31%
Cc1cccc(NC(=O)C2CCN(S(=O)(=O)c3c(C)noc3/C=C/c3ccco3)CC2)n1 | ? | -66* | 3% | -4% | 0%
O=C(CSc1nc2ccccc2c(=O)n1-c1ccccc1)N1CCc2ccccc2C1 | 13µM* | -94* | -4% | ? | ?
CN(C)c1ccc(C(=S)NCc2ccco2)cc1 | 3% | 72 | -19% | -5% | 16µM*
O=C(OCCN1CCOCC1)c1ccccc1Cl | 2% | 2 | / | / | 43%
CCNc1nc(CN2CCCCC2)nc2scc(-c3ccccc3)c12 | 10µM* | -95* | -2% | -6% | ?
COc1ccc(-c2oc3ccccc3c(=O)c2OC(=O)c2ccc(C)cc2)cc1 | 10% | -75* | -13% | -2% | 16%
C[C@@H]1CN([C@@H](C)CO)C(=O)c2cc(NS(=O)(=O)c3ccc(F)cc3)ccc2O[C@@H](C)CCCCO[C@H]1CN(C)C(=O)NC1CCCCC1 | / | -86* | / | / | -24%
N#Cc1nc(-c2cccs2)oc1NCc1ccccc1 | 6% | 16 | -19% | -5% | 10%
COc1cccc(C(=O)Nc2ccccc2-c2nc(-c3ccc(C)cc3)no2)c1 | / | 53 | / | 24% | 2%
Cc1nc2ccccn2c1C(=O)NNS(=O)(=O)c1ccc(C(C)(C)C)cc1 | ? | -63* | -17% | 4% | ?
Cn1c(=O)c2c(nc(N3CCCCCC3)n2Cc2cccc3ccccc23)n(C)c1=O | ? | ? | -3% | -10% | 28µM*
O=C(NCCN1CCC(n2c(=O)[nH]c3ccccc32)CC1)c1ccc(Cl)cc1Cl | / | -35 | / | / | ?
COC(=O)c1sc(-c2ccccc2)cc1NC(C)=O | 8.9µM* | 47 | 60% | -15% | -17%
C=CCn1c(C)c(/C=C/c2cc[n+](C)cc2)c2ccccc21 | ? | -96* | 1% | 9% | ?
CC(C)c1ccccc1-n1c(SCC(=O)N2CCc3ccccc3C2)nc2ccccc2c1=O | 10µM* | -95* | -16% | 7% | ?
Cc1ccc(C2=NNC(=Nc3ccc(F)cc3)SC2)cc1 | ? | -4 | -47% | 2% | 41%
CN1OC[C@@H]2CN(Cc3cc(Cl)cc(Cl)c3)[C@H](c3cccc(-c4ccccc4)c3)C[C@@H]21 | 2%[8.37 µM] | -21 | / | / | -22%
Cc1ccccc1NC(=S)N(C)Cc1cccs1 | -2% | 31 | -12% | ? | -5%
SMILES | HCV inh | HCMV inh | AmpC inh no detg | AmpC inh detg | FMDV antiviral
O=S(=O)(NCC1CCCO1)c1ccc(Cl)cc1 (stereo not given) | 18% | 2 | -12% | -9% | 50%
O=C(CSc1nc(-c2cccs2)nc2cc(=O)[nH]n12)Nc1ccccc1 | / | -11 | / | -4% | -18%
Cc1ccc(N2C(=O)Nc3ccccc3S2(=O)=O)cc1Cl | 4% | -35 | -27% | -2% | -3%
Cn1cccc1C(=O)c1cccc([N+](=O)[O-])c1 | 9% | -6 | -23% | 4% | -6%
Cc1ccccc1-n1ncc2c(SCC(=O)N3c4ccccc4CC3C)ncnc21 (stereo not given) | ? | -67* | 8% | -8% | /
O=c1c2ccccc2nc(/C=C/c2ccc([N+](=O)[O-])o2)n1CCCO | 2.2µM* | -108* | -17% | -18% | ?
Cc1ccc(N2C(=O)c3cccc4c([N+](=O)[O-])ccc(c34)C2=O)c2cccnc12 | 14% | ? | -15% | 4% | ?
O=C(c1cc(Sc2cccc(Cl)c2)nc2ccccc12)N1CCN(c2ccccn2)CC1 | 10µM* | ? | ? | -4% | -24%
O=C(/C=C/c1ccccc1)NC(NC(=S)Nc1cccc(Cl)c1)C(Cl)(Cl)Cl (stereo not given) | ? | -75* | -57% | -9% | -19%
Cc1c(C(=O)C(=O)N2c3ccccc3CC2C)c2ccccc2n1C (stereo not given) | -29% | -64* | 0% | -3% | 3%
COc1cccc2sc(NC(=O)CS(=O)(=O)c3ccc(C)cc3)nc12 | / | 0 | / | 5% | 6%
Cc1ccccc1C(=O)Nc1ccc2nc(Nc3cccc(C(F)(F)F)c3)cc(C)c2c1 | / | -13 | / | -3% | ?
COc1ccc(N(CC(=O)NCCSCc2ccccc2Cl)S(C)(=O)=O)cc1Cl | -25% | 9 | 61% | 6% | 0%
CN(C)c1ccc(C(=O)Nc2nc3c(s2)CCCC3)cc1 | 11µM* | -67* | -35% | ? | -64%
CCc1ccccc1N1CC(C(=O)Nc2nccs2)CC1=O (stereo not given) | 23% | -4 | -4% | -2% | -19%
O=C(COc1cccc2c1CCN(Cc1ccccc1F)C2=O)N1CCOCC1 | / | / | 26% | 0% | /
Cc1cc(Br)cn2c(Cc3ccsc3)c(C3CCCCC3)nc12 | / | / | / | / | -21%
OCC1CCCN(c2ncnc3scc(-c4ccccc4)c23)C1 (stereo not given) | -12% | -63* | 1% | 4% | -19%
CC(=O)NCCNC(=O)c1ccc(NC2=NC3CS(=O)(=O)CC3S2)cc1 (stereo not given) | 25% | 0 | -8% | -4% | 3%
COCCn1c(SCC(=O)c2ccc(OC)cc2)nc2cc(C(=O)NC3CCCC3)ccc2c1=O | / | -1 | / | 3% | -12%
